Test results published in the antibiotic and cytotoxicity screens of Wong et al. (2023).
The whole screen tested about 39,000 compounds, of which about 3,300 (8.5%) were called active. The full list was thinned out, with actives kept by preference.

The compounds below were run on HepG2 (assay: cytotoxicity call (relative viability < 0.9)). Details: 10 µM.

Row | Structure (SMILES) | cytotoxicity call
1 | CC(=O)N(C)C[C@H]1Oc2ncc(C#C[C@@H](C)O)cc2C(=O)N([C@H](C)CO)C[C@H]1C | inactive
2 | CC(C)(C)OC(=O)C[C@@H]1CC=CC[C@H](CC(=O)N[C@@H](CO)Cc2ccccc2)C(=O)N2CCC[C@@H]2COC1=O | inactive
3 | C[C@H]1CCCCO[C@@H](CN(C)Cc2ccc(C(=O)O)cc2)[C@@H](C)CN([C@@H](C)CO)C(=O)c2cc(NC(=O)Nc3ccc(F)cc3)ccc2O1 | inactive
4 | C[C@@H]1CN([C@H](C)CO)S(=O)(=O)c2ccc(C#Cc3cccc(F)c3)cc2O[C@@H]1CN(C)S(=O)(=O)c1cn(C)cn1 | inactive
5 | CC(=O)Oc1ccccc1C(=O)Nc1ccccc1 | inactive
6 | CC(C)(C)C(=O)OCOP(=O)(COCCn1cnc2c(N)ncnc21)OCOC(=O)C(C)(C)C [listing 1 of 2 here] | active
7 | COC(=O)[C@H](Cc1ccc(-n2cc(-c3ccc(C(=O)NO)s3)nn2)cc1)N1CC2=C[C@H]([C@@H](O)Cc3ccccc3)n3c(=O)n(C)c(=O)n3[C@@H]2[C@@H](C2CC2)O1 | inactive
8 | C[C@H]1CN([C@@H](C)CO)C(=O)c2cccc(NC(=O)C3CC3)c2O[C@@H]1CN(C)C(=O)Nc1ccc2c(c1)OCO2 | inactive
9 | COc1cc(CO)cc(I)c1O[C@H]1C=C(C(=O)NCCO)C[C@@H](NCc2ccc(F)cc2)[C@@H]1O | inactive
10 | COc1ccc2c3c([nH]c2c1)[C@@H](CO)N(C[C@]13CCN(CCc2ccccc2)CC1)C(=O)CN1CCOCC1 | inactive
11 | C[C@@H]1CN([C@H](C)CO)C(=O)c2cc(NC(=O)NC3CCCCC3)ccc2O[C@@H]1CN(C)Cc1ccc(-c2ccccc2)cc1 | active
12 | O=c1[nH]c2ccc(F)cc2nc1O | inactive
13 | Cc1ccc(S(=O)(=O)Nc2ccc3c(c2)C(=O)N([C@@H](C)CO)C[C@H](C)[C@@H](CN(C)C(=O)Nc2ccc(F)cc2)OCCCC[C@H](C)O3)cc1 | inactive
14 | C[C@H]1CCCCO[C@H](CN(C)CC2CCCCC2)[C@@H](C)CN([C@@H](C)CO)C(=O)c2cc(NC(=O)Nc3cccc4ccccc34)ccc2O1 | active
15 | Cc1noc(C)c1NC(=O)N(C)C[C@@H]1Oc2ccc(NC(=O)c3ccncc3)cc2C(=O)N([C@@H](C)CO)C[C@H]1C | inactive
16 | C[C@@H]1CN([C@@H](C)CO)C(=O)Cc2cc(NC(=O)c3ccncc3)ccc2O[C@H]1CN(C)S(=O)(=O)c1cccs1 | inactive
17 | C[C@H](CO)N1C[C@H](C)[C@H](CN(C)Cc2ccc(Cl)c(Cl)c2)Oc2ccc(NC(=O)Nc3ccc(F)cc3)cc2C1=O | active
18 | C[C@H](CO)N1C[C@H](C)[C@H](CN(C)Cc2ccc(Cl)c(Cl)c2)Oc2ccc(NC(=O)C3CCCCC3)cc2CC1=O | inactive
19 | C[C@H]1CN([C@@H](C)CO)C(=O)Cc2cc(NC(=O)NC3CCCCC3)ccc2O[C@@H]1CN(C)S(=O)(=O)c1cn(C)cn1 | inactive
20 | C[C@@H]1CN([C@H](C)CO)C(=O)CCCn2cc(nn2)CO[C@@H]1CN(C)C(=O)Nc1ccc2c(c1)OCCO2 | inactive
21 | Cc1ccc(S(=O)(=O)Nc2ccc3c(c2)C(=O)N([C@@H](C)CO)C[C@@H](C)[C@H](CN(C)Cc2ccc4c(c2)OCO4)OCCCC[C@@H](C)O3)cc1 | inactive
22 | C[C@@H]1CN([C@@H](C)CO)C(=O)c2ccccc2-c2ccccc2CO[C@@H]1CN(C)C(=O)Nc1cccc(Cl)c1Cl | inactive
23 | CCCn1nc(C)c(CN)c1C | inactive
24 | CC(C)(C)C(=O)OCOP(=O)(COCCn1cnc2c(N)ncnc21)OCOC(=O)C(C)(C)C [listing 2 of 2 here] | active

Row | Structure (SMILES) | cytotoxicity call
25 | C[C@]1(C(=O)NCC(F)(F)F)c2ccccc2C(=O)N(Cc2cc(C(F)(F)F)cc(C(F)(F)F)c2)[C@H]1c1ccc(CO)cc1 | inactive
26 | CS(=O)(=O)NCc1cnc2n1CCN(C[C@H]1CCOC1)CC2 | inactive
27 | Cc1ccc(S(=O)(=O)N(C)C[C@@H]2OCCCC[C@@H](C)Oc3ccc(NC(=O)Nc4ccccc4)cc3C(=O)N([C@H](C)CO)C[C@H]2C)cc1 | inactive
28 | COc1ccc(S(=O)(=O)N(C)C[C@H]2OCCCC[C@H](C)Oc3ccc(NC(=O)c4ccccc4)cc3C(=O)N([C@H](C)CO)C[C@H]2C)cc1 | inactive
29 | C[C@H](CO)N1C[C@H](C)[C@@H](CN(C)Cc2ccc(C(=O)Nc3ccccc3N)cc2)OCc2cnnn2CCCC1=O | inactive
30 | OC[C@H]1O[C@@H](n2cnc3c(NC4CCCC4)ncnc32)[C@H](O)[C@@H]1O | inactive
31 | CCN(CC)CCOC(=O)C1(C2CCCCC2)CCCCC1.Cl | inactive
32 | CC(C)NC(=O)Nc1ccc2c(c1)C(=O)N([C@H](C)CO)C[C@@H](C)[C@@H](CN(C)Cc1ccc(-c3ccccc3)cc1)O2 | inactive
33 | COc1ccccc1C#Cc1cnc2c(c1)C(=O)N([C@@H](C)CO)C[C@@H](C)[C@H](CN(C)C(=O)c1ccc3c(c1)OCO3)O2 | inactive
34 | COc1ccccc1NC(=O)N(C)C[C@@H]1Oc2ncc(Br)cc2C(=O)N([C@H](C)CO)C[C@H]1C | inactive
35 | Cl.O=C(Nc1ccccc1)OCC(CN1CCCCC1)OC(=O)Nc1ccccc1 (configuration not stated) | active
36 | C[C@@H]1CCCCO[C@H](CN(C)C(=O)Nc2ccc3c(c2)OCO3)[C@H](C)CN([C@H](C)CO)C(=O)c2cc(NC(=O)NC3CCCCC3)ccc2O1 | active
37 | C[C@@H]1CCCCO[C@H](CN(C)Cc2ccc(Cl)c(Cl)c2)[C@@H](C)CN([C@@H](C)CO)C(=O)c2cc(NS(=O)(=O)c3ccc(F)cc3)ccc2O1 | inactive
38 | CN1C(=O)c2cc(NC(=O)C3CCCC3)ccc2OC[C@H]2O[C@H](CC(=O)NCCc3ccncc3)CC[C@@H]21 | inactive
39 | CN(C)CCC=C1c2ccccc2CCc2ccccc21.Cl | active
40 | C[C@H]1CN([C@@H](C)CO)C(=O)c2cccc(NC(=O)Nc3ccc(C(F)(F)F)cc3)c2O[C@@H]1CN(C)Cc1ccc(Oc2ccccc2)cc1 | inactive
41 | O=C1CSC(=Nc2nccs2)N1 | inactive
42 | CCCCCCc1ccc(O)cc1O.Nc1c2ccccc2nc2ccccc12 | active
43 | CCOC(=O)N[C@@H]1CC(=O)N(C2CC2)C1 | inactive
44 | C[C@H]1CCCCO[C@@H](CN(C)C(=O)Nc2ccc(C(F)(F)F)cc2)[C@@H](C)CN([C@@H](C)CO)C(=O)c2cc(NS(=O)(=O)c3ccc(F)cc3)ccc2O1 | inactive
45 | O=C1O[C@H](c2ccccc2)[C@H](c2ccccc2)N2[C@H]1[C@@H](C(=O)N1CCCCCCC1)[C@]1(C(=O)Nc3ccc(C#CCCO)cc31)[C@H]2c1ccc(O)cc1 | inactive
46 | CO[C@@H]1CN(C)C(=O)c2cc(NS(C)(=O)=O)ccc2OC[C@H](C)N(C(=O)C2CCCCC2)C[C@H]1C | inactive
47 | CN(C)CCC=C1c2ccccc2COc2ccccc21.Cl | active
